Sfp inh: qHTS Assay for Inhibitors of Bacillus subtilis Sfp phosphopantetheinyl transferase (PPTase) | 4'-phosphopantetheinyl transferase ffp (Bacillus subtilis), Q9F4F7 | Biochemical Sfp PPTase activity, qHTS | Potency, µM, hits mostly inhibitors | 3.5% of 310,000 active;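 further: the enzyme is Sfp with the accession as filed and its product quenches rhodamine fluorescence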
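After 15 min at room temperature with compound, 15 nM Sfp received 5 uM rhodamine-CoA plus 12.5 uM BHQ-2-ybbR (50 mM Hepes pH 7.6, 10 mM MgCl2). Rate came from the fluorescence difference over 30 min, ex 525/em 598 nm.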
Coupling enz: qHTS Assay for Inhibitors of Fructose-1,6-bisphosphate Aldolase from Giardia Lamblia: Coupling assay counterscreen; coupling enzyme system counterscreen, AmpLite Red fluorescence; activity change, negative = inhibition, % at 58.2 µM, hits read low; 0.67% of 290,000 active; AID 2472, 2010; in the data active means activity change below about -30%
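Coupling enzymes only (glyceraldehyde-3-phosphate) + compound, at 57.5 uM final, 10 min RT; add substrate/coupling/AmpLite Red mix, 20 min RT; fluorescence ex 525/em 598 nm. Actives flag coupling-system interference.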
Tau fluor cs: Counterscreen qHTS for Inhibitors of Tau Fibril Formation, Fluorescence Polarization. 0.93% of 280,000 active. Potency, µM (highest dose often 57.7 µM). tau K18 P301L Alexa594 fluorescence, heparin fibrillization; further: nearly all actives have a fitted effect of over 55% in size
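Human K18 P301L tau (15 uM unlabeled plus 0.24 uM Alexa 594-labeled, final) in 100 mM sodium acetate pH 7 was mixed with compound and 20 uM heparin and incubated 6 hr at 37 C.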
Tau FP inhib: qHTS for Inhibitors of Tau Fibril Formation, Fluorescence Polarization; K18 P301L tau heparin fibrillization, Alexa594 FP, 6 h; Potency, µM (titrated, usually from 57.7 µM), actives largely listed as inhibitors; 0.39% of 280,000 active; AID 1468, 2008; further: nearly all actives have a fitted effect of over 55% in size
Target sequence (P10636 561-689 P618L limits assumed): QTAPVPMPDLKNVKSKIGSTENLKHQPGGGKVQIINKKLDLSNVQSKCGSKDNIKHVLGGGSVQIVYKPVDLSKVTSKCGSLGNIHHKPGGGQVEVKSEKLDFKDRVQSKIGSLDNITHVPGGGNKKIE
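FP of Alexa 594-tau after heparin (20 uM) induction. Substrate: human K18 P301L, 15 uM unlabeled, 0.24 uM labeled. Buffer 100 mM sodium acetate pH 7. 6 hr, 37 C.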
JMJD2E inh: qHTS Assay for Inhibitors of Human Jumonji Domain Containing 2E (JMJD2E); JMJD2E catalytic domain, FDH-coupled NADH fluorescence (FDH is formaldehyde dehydrogenase); Potency, µM (series often up to 57.1 µM), actives largely listed as inhibitors; 1.6% of 230,000 active; AID 2147, 2009; active means well fitted inhibition curve with a large enough effect, not every such curve was filed as active; inconclusive means small, poorly fitted or top-dose-only effect, or another doubt; inactive means no such curve, though single readings can be large or run the other way; further: nearly all actives have a fitted effect of over 50% in size
Target sequence (B2RXH2 1-337 limits assumed): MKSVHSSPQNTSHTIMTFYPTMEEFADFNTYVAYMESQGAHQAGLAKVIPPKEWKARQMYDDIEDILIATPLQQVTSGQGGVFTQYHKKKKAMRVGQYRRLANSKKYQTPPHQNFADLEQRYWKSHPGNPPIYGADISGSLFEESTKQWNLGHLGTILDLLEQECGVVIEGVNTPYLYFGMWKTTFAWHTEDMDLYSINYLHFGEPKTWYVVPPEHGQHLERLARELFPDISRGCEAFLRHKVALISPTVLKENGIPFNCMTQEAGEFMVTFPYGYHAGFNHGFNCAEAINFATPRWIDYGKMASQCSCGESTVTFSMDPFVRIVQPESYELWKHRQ
Tau ThT inhib: qHTS for Inhibitors of Tau Fibril Formation, Thioflavin T Binding; 2.1% of 270,000 active; Potency, µM (series often up to 57.4 µM), most hits filed as inhibitors; recombinant tau K18 P301L (four-repeat tau fragment), heparin-induced fibrillization, ThT fluorescence; AID 1460, 2008; further: nearly all actives have a fitted effect of over 55% in size
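K18 P301L tau (15 uM + 0.24 uM Alexa 594-tagged), heparin 20 uM, NaOAc pH 7, 6 h 37 C; ThT 30 uM, 1 h RT, ex 450/em 510 nm.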
Hits are given with their value; [ ] = remark or other dose. This is a sample that favours compounds with a hit; in the whole collection about 5.3% have one here. Unless noted, the call rests on the fitted dose curve; in most records, active means well fitted curve in the direction sought with a large enough effect; inconclusive means small, poorly fitted or top-dose-only effect, or another doubt; inactive means no such curve, though single readings can be large; an effect the other way counts as inactive or inconclusive.

How did Cc1oc(-c2ccc3c(c2)OCCO3)cc1C(=O)NC(CCC(=O)O)C(=O)O (centres undefined) do in these assays?
Sfp inh: 17.8µM; Coupling enz: inactive; Tau fluor cs: inactive; Tau FP inhib: inactive; JMJD2E inh: inconclusive; Tau ThT inhib: inactive

Results for Cc1cccc(OCC(=O)Nc2ccc3nc(Nc4cccc(C(F)(F)F)c4)cc(C)c3c2)c1 ?
Tau fluor cs: inconclusive; Tau FP inhib: inactive; Tau ThT inhib: inactive

How did CCN(CC)S(=O)(=O)c1ccc2c(c1)nc(CN(C)C(=O)Nc1ccc(C)c(Cl)c1)n2C do in these assays?
Tau fluor cs: inactive; Tau FP inhib: inactive; Tau ThT inhib: inactive

What do the screens show for `Cc1cccc2cc(C(c3nnnn3CC3CCCO3)N3CCCC4(CCCCC4)C3)c(=O)[nH]c12` (centres undefined)?
Sfp inh: inactive; Coupling enz: inactive; Tau fluor cs: inactive; Tau FP inhib: inactive; JMJD2E inh: inactive; Tau ThT inhib: inactive

Results for O=C1C(c2c(O)[nH]c3ccccc23)=Nc2ccccc21 ?
Sfp inh: inactive; Coupling enz: inactive; Tau fluor cs: inconclusive; Tau FP inhib: inactive; JMJD2E inh: inactive; Tau ThT inhib: inconclusive

How did O=C(NC1CCCCC1)C(=S)N1CCOCC1 do in these assays?
Sfp inh: 50.1µM; Coupling enz: inactive; Tau fluor cs: inactive; Tau FP inhib: inactive; JMJD2E inh: inactive; Tau ThT inhib: inactive

How did O=C1C(=O)N(CNc2cccnc2)c2ccccc21 do in these assays?
Sfp inh: inactive; Coupling enz: -37; Tau fluor cs: inactive; Tau FP inhib: inactive; JMJD2E inh: inactive; Tau ThT inhib: inactive

What do the screens show for `O=C(Nc1sc2c(c1C(=O)O)CCC2)c1ccc(F)cc1`?
Sfp inh: inactive; Coupling enz: inactive; Tau fluor cs: inactive; Tau FP inhib: inactive; JMJD2E inh: inactive; Tau ThT inhib: inconclusive

What do the screens show for `O=C(CCN1CCN(c2ccccc2F)CC1)c1ccc(Br)cc1`?
Sfp inh: inactive; Coupling enz: inactive; Tau fluor cs: inactive; Tau FP inhib: inactive; JMJD2E inh: 25µM; Tau ThT inhib: inactive

What do the screens show for `O=C(N/N=C/c1ccccn1)c1ccc(Cl)cc1`?
Sfp inh: 31.6µM; Coupling enz: inactive

Results for CCN1C(=O)/C(=C2\SC(N3CCOCC3)=NC2=O)c2ccccc21 ?
Sfp inh: inactive; Coupling enz: inactive

How did COC(=O)C1=C(C)N(Cc2ccccc2)C(=O)/C1=C\c1ccco1 do in these assays?
Sfp inh: inactive; Coupling enz: inactive; Tau fluor cs: inconclusive; Tau FP inhib: inactive; JMJD2E inh: inactive; Tau ThT inhib: 16µM

What do the screens show for `CO/N=C(\C)CCN1CCCc2nc(C)c(C)cc21`?
Sfp inh: inactive; Coupling enz: inactive; Tau fluor cs: inactive[11.6 µM]; Tau FP inhib: inconclusive; Tau ThT inhib: inactive[11.5 µM]

How did Cc1ccc(CN2CCCn3nc(C(=O)NCc4cc(C)ccc4C)cc3C2=O)cc1 do in these assays?
Tau fluor cs: inactive; Tau FP inhib: inactive; Tau ThT inhib: inactive

Results for COc1ccc2cc(C(c3nnnn3CC3CCCO3)N3CCOCC3)c(=O)[nH]c2c1 (centres undefined) ?
Sfp inh: inactive; Coupling enz: inactive; Tau fluor cs: inactive; Tau FP inhib: inactive; JMJD2E inh: inconclusive; Tau ThT inhib: inactive

What do the screens show for `CC(C)Cc1ccc(S(=O)(=O)Nc2cc3c(cc2N2CCOCC2)n(C)c(=O)c(=O)n3C)cc1`?
Tau fluor cs: inactive; Tau FP inhib: inactive; Tau ThT inhib: inactive

How did Cc1ccc(-n2ncc3c(NCCc4ccccc4)ncnc32)cc1 do in these assays?
Tau fluor cs: inactive; Tau FP inhib: inconclusive; Tau ThT inhib: inactive

What do the screens show for `Cc1[nH]c2ccccc2c1/C=N/NC(N)=S`?
Sfp inh: inactive; Coupling enz: inactive; Tau fluor cs: inactive; Tau FP inhib: inactive; JMJD2E inh: inactive; Tau ThT inhib: inconclusive

Results for CC(=O)N=c1c(C#N)cc2c(=O)n3ccccc3nc2n1CCCOC(C)C ?
Sfp inh: 89.1µM; Coupling enz: inactive; Tau fluor cs: inactive; Tau FP inhib: inactive; JMJD2E inh: inconclusive; Tau ThT inhib: inactive

Source: PubChem (National Center for Advancing Translational Sciences (NCATS))
